Measured values taken from the supplement of paper PMC11417369.
In all, about 25,000 sequences were measured (“ln(normalized median fluorescence intensity)”: median about 7.1, highest 2% from about 10 on). This is one part of a sample in which the highest values are shown more often than they occur.

tested on: PfSIP2 AP2 domain 1 (GST-tagged); assay: gcPBM binding intensity (ln(normalized median fluorescence intensity)); higher = stronger DNA binding
How it was run: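 Plasmodium falciparum DNA-binding domains carrying a GST tag were expressed in E. coli and applied for 1 h, at about 25 μg on average, to an Agilent 4 × 180k array. The array held primer-extended double-stranded 36-bp intergenic genomic probes together with negative controls, and binding took place in 1× PBS with 1% milk, 0.2 mg/ml BSA, 0.5% salmon testes DNA and 0.03% Triton X-100. An Alexa488 anti-GST antibody detected bound protein, and the array was scanned at 488 nm. Binding intensity is taken as the highest Masliner-normalised natural-log median intensity across replicate spots of either probe orientation.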

Question: “TATATATAGAAACACACACACACATATATATATATA [CACACA_site4116]” was tested. Which “gcPBM binding intensity (ln)” value did it give?
Answer: The value was 9.25.

Question: “TGAACATTATAGAAAAGTACTTAGTTTTTAAAAAGA [XGTACX_site6864]” was tested. Which “gcPBM binding intensity (ln)” value did it give?
Answer: The value was 7.

Question: Which “gcPBM binding intensity (ln)” value does the source give for ACACACAATACAAAAGTGCATATAATAATTAATCAT here?
Answer: Its value is 8.76.

Question: With “ATTTTTTTTTTTTTTTTTTTTGCACCATAAAATAAT [CACACA_negctrl_site1324]” as the sequence, how does the “gcPBM binding intensity (ln)” value read?
Answer: The value was 11.3.

Question: With “AAAACATTGTTGAACTGTTTTATTTATAAATATAAG [XGTACX_negctrl_site393]” as the sequence, how does the “gcPBM binding intensity (ln)” value read?
Answer: Its value is 7.02.

Question: Which “gcPBM binding intensity (ln)” value does the source give for TATATGTATGTTTGTGTGCACACATAAATATTATAT here?
Answer: Its value is 8.48.

Question: With “GAAAAATTTAATTATTGTACGTTTCATCTATATTTA [XGTACX_site414]” as the sequence, how does the “gcPBM binding intensity (ln)” value read?
Answer: The value was 6.91.

Question: For AAGACAATATATGCAGTGCATATACATACATATATA, which “gcPBM binding intensity (ln)” value is on record?
Answer: Its value is 8.3.

Question: With “ATTTAAAAGTTGGTAGTGCATTAAAAATAACAAAAA [GTGCAC_site9835]” as the sequence, how does the “gcPBM binding intensity (ln)” value read?
Answer: The value was 8.96.

Question: How did the “gcPBM binding intensity (ln)” value turn out when “AAAAAAAAAACAAATACACACGCACCCAAAAAAAAA [CACACA_site8166]” was run?
Answer: Its value is 10.1.

Question: For “TTTTCAATATATTAATGTACGAATACGCAAATAAGA [XGTACX_site1613]”, which “gcPBM binding intensity (ln)” value is on record?
Answer: Its value is 7.23.

Question: How did the “gcPBM binding intensity (ln)” value turn out when “TTCTTCAATATATTCTTACACACTTAAAAAAAAAAA [CACACA_site228]” was run?
Answer: Its value is 7.5.

Question: “GACACCCATAAATATACACACGCACAACACAAAATA [CACACA_site8944]” was tested. Which “gcPBM binding intensity (ln)” value did it give?
Answer: Its value is 7.67.

Question: How did the “gcPBM binding intensity (ln)” value turn out when “ACAAATACAAAAAAAGGTACACACATAATATATTTA [XGTACX_site5515]” was run?
Answer: The value was 7.04.

Question: For CTTTTAGAATAATCAGTGCAAAAAAAAAAAAAAAAA, which “gcPBM binding intensity (ln)” value is on record?
Answer: Its value is 8.42.

Question: For “TAATATAAAGGAAAAGAAAAGAAAAGAATATACAAT [CACACA_negctrl_site1369]”, which “gcPBM binding intensity (ln)” value is on record?
Answer: The value was 6.69.

Question: Which “gcPBM binding intensity (ln)” value does the source give for TATAAATTAAAATGTGTGCACTAAATTGAAATAGAA here?
Answer: The value was 10.7.

Question: “TGGAGGTCAGTTCACAGTACCCAGAAAACTCTACGA [XGTACX_site2561]” was tested. Which “gcPBM binding intensity (ln)” value did it give?
Answer: The value was 6.58.

Question: Which “gcPBM binding intensity (ln)” value does the source give for “TACATGTATAATATAATACACACTATATAATATACA [CACACA_site2239]” here?
Answer: The value was 6.92.

Question: For “CAAATATATATTTATTGTACATATTGTTTATATGGT [XGTACX_site5246]”, which “gcPBM binding intensity (ln)” value is on record?
Answer: Its value is 7.14.

Question: With “CATAATATATATTGAGCATGCTACTATTGTTAGAAA [TGCATGCA_site740]” as the sequence, how does the “gcPBM binding intensity (ln)” value read?
Answer: Its value is 6.93.

Question: “TGAGTATATATAAATACACACCAAATGTTAATATAT [CACACA_site5022]” was tested. Which “gcPBM binding intensity (ln)” value did it give?
Answer: Its value is 6.8.

Question: For “TTTAATCATATGTTATATAATAAGCCCCCCCCCCAA [CACACA_negctrl_site486]”, which “gcPBM binding intensity (ln)” value is on record?
Answer: Its value is 10.2.

Question: Which “gcPBM binding intensity (ln)” value does the source give for “TGTAATATATGTATTGCACACCTATAACCATTATTT [CACACA_site8422]” here?
Answer: The value was 7.17.

Question: How did the “gcPBM binding intensity (ln)” value turn out when “TTTCTATATAGATTTGCACACATAAAAATGCTTATA [CACACA_site2390]” was run?
Answer: The value was 7.18.

Question: For ATTATCAATATGAAGGTGCATTTAAATAATATTTAC, which “gcPBM binding intensity (ln)” value is on record?
Answer: Its value is 10.7.

Question: Which “gcPBM binding intensity (ln)” value does the source give for “ATTCCACCTTAAAACTGTACTTTCTCAATCTTTTAT [XGTACX_site796]” here?
Answer: Its value is 7.22.

Question: Which “gcPBM binding intensity (ln)” value does the source give for ATAATGAACAAAGTAGTGCACTTTCCTTATCTTTTC here?
Answer: The value was 10.9.

Question: How did the “gcPBM binding intensity (ln)” value turn out when CAGTTGTTAATTTGTGTGCACCAAATATTATACATA was run?
Answer: The value was 11.2.

Question: Which “gcPBM binding intensity (ln)” value does the source give for “TTTATGAAACAGTGCACACATAAAAATATATACATA [CACACA_site2992]” here?
Answer: Its value is 11.

Question: Which “gcPBM binding intensity (ln)” value does the source give for “TATATAACATATGGGACACACATGCAACTGTTATAT [CACACA_site3792]” here?
Answer: Its value is 7.19.

Question: With “TATATTTATATCATCACACATTTTTTTTTTCTTTTT [CACACA_site6150]” as the sequence, how does the “gcPBM binding intensity (ln)” value read?
Answer: The value was 6.58.

Question: With “TTAACGCTTATTTTTTGTACTTATTTTATTTTAAAT [XGTACX_site3977]” as the sequence, how does the “gcPBM binding intensity (ln)” value read?
Answer: Its value is 7.22.

Question: For “TTTCTATATTGGCATACATGCAAGAACGAAAAGATT [TGCATGCA_site117]”, which “gcPBM binding intensity (ln)” value is on record?
Answer: The value was 7.09.

Question: “ATTTTTTTTTCTTTCGCACACGTGAAAGAATTTCTA [CACACA_site2052]” was tested. Which “gcPBM binding intensity (ln)” value did it give?
Answer: The value was 7.13.

Question: With “TAAAAAAAAACATATACACACAAAAACGTACACATA [CACACA_site1354]” as the sequence, how does the “gcPBM binding intensity (ln)” value read?
Answer: Its value is 7.29.

Question: Which “gcPBM binding intensity (ln)” value does the source give for “TATTTTTTATATTTATTTATTTAAAGGAGCTTTTCT [GTGCAC_negctrl_site293]” here?
Answer: The value was 6.67.

Question: Which “gcPBM binding intensity (ln)” value does the source give for “GATGAAAATAGAAATACACACTAAAAAATAAAATTA [CACACA_site4764]” here?
Answer: Its value is 6.75.

Question: “AATATTTTTCAATTTCATGTGCATTCATTGAAGTTA [CACACA_negctrl_site1232]” was tested. Which “gcPBM binding intensity (ln)” value did it give?
Answer: Its value is 7.34.

Question: Which “gcPBM binding intensity (ln)” value does the source give for “ATAACATTCATATTCACACAAAAATATACTACATAG [CACACA_site4529]” here?
Answer: The value was 7.09.

Question: “CATATAAAAATGTGCACACACACACCCATATATATT [CACACA_site1526]” was tested. Which “gcPBM binding intensity (ln)” value did it give?
Answer: The value was 9.06.

Question: Which “gcPBM binding intensity (ln)” value does the source give for TATTAATATATAGTAGTGCAATAAAGATATACTGAA here?
Answer: The value was 8.3.

Question: With “AATATCATTATATAAGTGCATTTTTTAAAAGATAAA [GTGCAC_site9479]” as the sequence, how does the “gcPBM binding intensity (ln)” value read?
Answer: The value was 9.12.

Question: For GACAATTATATGTAGGTGCATATACAAATTTTTTAA, which “gcPBM binding intensity (ln)” value is on record?
Answer: The value was 10.9.

Question: “GTAAATATTAATAAAAGTACATATGTAGCATATGGA [XGTACX_site5219]” was tested. Which “gcPBM binding intensity (ln)” value did it give?
Answer: Its value is 7.09.

Question: For “CATATTCCCCCCCACACACACACACCCATACATACC [CACACA_site2303]”, which “gcPBM binding intensity (ln)” value is on record?
Answer: The value was 10.2.
